Measured values from PubChem BioAssay (NCI).
This is part of a sample that, as a whole, favours compounds with a hit. Of some 83,000 tested, about 20% had one in any assay.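 Cell lines were cultured in 96-well plates, exposed to a single compound concentration, and assessed for percent growth 48 hours later.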 Unmarked numbers belong to inactive results. The source made the active and inactive calls. The calls were made as follows: active = growth percent below 10; inactive = the rest.

Assays:
Assay in all cases: NCI-60 one-dose screen, 48 h (100 = growth as untreated, 0 = no growth, -100 = all killed)
Settings in all cases: 10 µM unless noted
[1] = system: NCI-H23 lung
[2] = system: NCI-H226 lung
[3] = system: NCI-H322M lung
[4] = system: HOP-62 NSCLC
[5] = system: NCI-H460 lung
[6] = system: HOP-92 NSCLC
[7] = system: NCI-H522 lung
[8] = system: A549/ATCC NSCLC
[9] = system: 786-0 renal
[10] = system: COLO 205 colon

SMILES	growth [1] [%]	growth [2] [%]	growth [3]	growth [4]	growth [5]	growth [6]	growth [7]	growth [8]	growth [9]	growth [10]
CC1Cc2c(ncn3c(-c4ccc(F)cc4)nnc23)N(C)c2ccccc21 (stereo not given)	73.4	33.2	2.19% (active)	59.5%	5% (active)	35.9%	63%	16.3%	29.9%	43.6%
O=c1c2cc(F)ccc2sc2c(NCCN3CCOCC3)nc3ccccc3c12	85.1	91.3	77.8%	80.9%	31.8%	44.6%	65.6%	69.3%	59.2%	53.2%
CCOC(=O)C1=C(N)Oc2c(sc3c(C)cccc23)C1c1ccc(Cl)cc1 (stereo not given)	28.2	32.9	47.3%	31.8%	13.1%	85%	23%	46.2%	35.7%	20.3%
COc1cccc(OC)c1C(=O)N[C@@H]1C(=O)N2[C@@H]1SC(C)(C)[C@@H]2C(=O)O	103	107	95.6%	103%	112%	44.9%	88.7%	105%	95.6%	107%
COc1ccc(NC(=O)n2nc(/C=C\c3ccc(O)c(OC)c3)cc2/C=C\c2ccc(O)c(OC)c2)cc1	43.9	87.2	58.1%	32.7%	14.2%	89.1%	-13.5% (active)	27.3%	32.1%	107%
Cc1ccc(S(=O)(=O)N/N=C/C2(c3ccccc3)CC2)cc1	101	113	111%	99%	95.1%	90.5%	105%	82%	112%	116%
CS(=O)(=O)Nc1cc(-c2ccc3ncnc(Nc4cccc(Cl)c4F)c3c2)cnc1Cl	56.6	49.2	47.2%	54.7%	41.5%	13.3%	53.8%	67.4%	29.6%	66.3%
CCCCCCCCCCCCCCCCCC1OCC(COC(=O)O[C@]2(CC)C(=O)OCc3c2cc2n(c3=O)Cc3cc4ccccc4nc3-2)O1 (stereo not given in full)	75.4	75.4	101%	53%	31.4%	92.6%	82.6%	78.5%	86.7%	79.3%
O=c1c2cc(F)ccc2sc2c(N3CCCCC3)nc3ccccc3c12	95.8	86	90.1%	99.3%	109%	84.2%	98.5%	96.2%	95.8%	106%
S=C(c1cccs1)N1CCN(c2cccc(Cl)c2)CC1	99.2	92.7	122%	102%	105%	81.7%	81.1%	87.6%	85.4%	107%
O=C(Nc1ccc(Cl)cc1F)c1ccccc1O	17	25.6	36.3%	42.6%	27.5%	-14.5% (active)	11%	46.3%	50.6%	98.2%
CCOC(=O)CCN(C(=O)Nc1ccccc1)C1CCCCC1	102	115	110%	86.8%	102%	111%	99.2%	132%	91.5%	139%
COc1ccc2c(c1OC)C(=O)O[C@H]2[C@H]1c2c(cc3c(c2OC)OCO3)CCN1C	92.5	99.6	104%	98.1%	105%	97%	92%	101%	99.5%	104%
Cc1cccc2c3c(sc12)C(c1ccc(F)cc1)C(C#N)=C(N)O3 (stereo not given)	21.3	26.1	46.4%	33.2%	3.07% (active)	68.4%	13.6%	22.1%	16.7%	-37.3% (active)
COc1cc(C(=O)c2cnc(-c3cccc4[nH]ccc34)[nH]2)cc(OC)c1OC	26.4	45.7	35.3%	33.8%	2.81% (active)	17.5%	-7.75% (active)	24.5%	6.82% (active)	-36.9% (active)
C=C1CC[C@@]2(C#N)[C@H]3[C@H](CC[C@@H]2C)[C@@H](C)C[C@@H](CC(C)(C)C#N)[C@H]13	44.1	62.7	90.2%	41.9%	22.8%	-16.9% (active)	47.7%	42.9%	43%	35.5%
COc1ccc(-c2nnc(COc3ccc(Cl)cc3Cl)o2)cc1OC	56.3	32.8	16.8%	-1.03% (active)	-4.77% (active)	-32.4% (active)	19.4%	9.7% (active)	-70.8% (active)	58.5%
N#Cc1c(-c2ccc(Cl)cc2)nc2c(c(-c3ccccc3)nn2-c2ccccc2)c1-c1ccc(O)cc1	49	65.9	70.8%	49.9%	25.1%	56.4%	55.6%	41.9%	17.7%	52.6%
COC(=O)C(Cc1ccccc1)NC(=O)NC(=O)NC(=O)CI (stereo not given)	63.2	82.9	108%	102%	92.3%	-26% (active)	-82.1% (active)	99.8%	-3.88% (active)	25.4%
Cc1nn(-c2ccccc2)c2c1N=c1s/c(=C\c3ccc(C(F)(F)F)cc3)c(=O)n1CN2	51.1	61	75.7%	87.7%	53.8%	56.4%	40.5%	5.73% (active)	73.2%	85.6%
O=c1c2cccc(Cl)c2sc2c(NCCCNCCO)nc3ccccc3c12	52.4	67.7	44%	39.6%	-86.2% (active)	-0.275% (active)	49.5%	27.5%	45.6%	-61.4% (active)
COc1cc(/C=C/C(=O)/C=C/c2cc(OC)c3c(c2OC)OCO3)c(OC)c2c1OCO2	33.2	73.9	56.8%	72.8%	23.5%	74.1%	-15.5% (active)	55.1%	29%	13.3%
COc1ccc(C2C(C#N)=C(N)Oc3c2sc2c(C)cccc32)cc1 (stereo not given)	18.2	13.5	48.2%	40.8%	7.35% (active)	80%	21.5%	28.4%	27.8%	0.625% (active)
COc1cc(C(=O)c2cc(C)c3[nH]c4ccc(C)cc4c3c2C)cc(OC)c1OC	16.7	54.4	39.9%	38.9%	6.57% (active)	29.2%	19.8%	20.9%	19.4%	-19.2% (active)
O=C(CCN1C(=O)/C(=C/c2ccc(O)cc2)SC1=S)Nc1ccc(Cl)cc1	91.3	97.8	82.6%	84.8%	102%	85.9%	19.9%	92.1%	99.7%	120%
Cc1ccc(C(CC(=O)O)c2c(C)[nH][nH]c2=O)cc1 (stereo not given)	95.3	102	104%	97.9%	108%	118%	94.5%	105%	96%	113%
